Records with an inconclusive call do not appear. Activity calls are given as the source filed them. How the source made its calls, unless noted: active means hit-call score of the fitted dose curve at least 0.9, where 1 is the maximum; inactive means score below 0.9.
System: not listed separately
Test: CCTE_Harrill_HTTr_Viability_MCF7: CCTE's 6-hour Cell Viability Assessment for the High-Throughput Transcriptomics (HTTr) Platform, in MCF-7 cells cultured in DMEM + 10% fetal bovine serum, Harrill Lab (AID 2284010)
Conditions: not given
Summary of the method: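 Membrane integrity was scored by high-content imaging of propidium iodide dye exclusion after a 6 h exposure across an eight-point dilution series. Data were fitted bidirectionally relative to DMSO as negative control and baseline.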

SMILES | outcome
O=C1C(Cl)=C(Cl)C(=O)C(Cl)=C1Cl | inactive
N#CCCCCC#N | inactive
[N-]=[N+]=CC(=O)OC[C@H](N)C(=O)O | inactive
C=COCCCl | inactive
C=CCN(CC=C)C(=O)C(Cl)Cl | inactive
CCOC(=O)N(C)N=O | inactive
O=CNC(N1CCN(C(NC=O)C(Cl)(Cl)Cl)CC1)C(Cl)(Cl)Cl (stereo unspecified) | inactive
CCC[N+](=O)[O-] | inactive
Cc1ccc(OP(=O)(Oc2ccc(C)cc2)Oc2ccc(C)cc2)cc1 (tested in a mixture with another compound) | inactive
O=S(=O)(c1ccccc1)c1ccccc1 | inactive
O=C1Nc2ccc(Cl)cc2C(c2ccccc2)=NC1O (stereo unspecified) | inactive

System: not listed separately
Test: CCTE_Harrill_HTTr_Apoptosis_MCF7: CCTE's 6-hour Apoptosis Assessment for the High-Throughput Transcriptomics (HTTr) Platform, in MCF-7 cells cultured in DMEM + 10% fetal bovine serum, Harrill Lab (AID 2284011)
Conditions: not given
Summary of the method: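 Cells are dosed with test chemicals at eight concentrations and imaged 6 hours later for caspase-3/7 activity using a green fluorogenic detection reagent. Activity is fitted in both directions against DMSO controls.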

SMILES | outcome
O=C1C(Cl)=C(Cl)C(=O)C(Cl)=C1Cl | inactive
N#CCCCCC#N | inactive
C=CCN(CC=C)C(=O)C(Cl)Cl | inactive
CC(Cc1ccc(C(C)(C)C)cc1)CN1C[C@@H](C)O[C@@H](C)C1 (stereo partly specified) | inactive
CCOC(=O)N(C)N=O | inactive
O=CNC(N1CCN(C(NC=O)C(Cl)(Cl)Cl)CC1)C(Cl)(Cl)Cl (stereo unspecified) | inactive
Cc1ccc(OP(=O)(Oc2ccc(C)cc2)Oc2ccc(C)cc2)cc1 (tested in a mixture with another compound) | inactive
O=S(=O)(c1ccccc1)c1ccccc1 | inactive
CCOC(=O)COc1ccc(Cl)cc1Cl | inactive
O=C1Nc2ccc(Cl)cc2C(c2ccccc2)=NC1O (stereo unspecified) | inactive

System: not listed separately
Test: CCTE_Harrill_HTTr_CellCount_MCF7: CCTE's Cell Proliferation Assessment for the High-Throughput Transcriptomics (HTTr) Platform, Harrill Lab (AID 2284012; active means hit-call score of the fitted dose curve at least 0.9, where 1 is the maximum;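 further: cells exposed to compound for six hours; intended direction is loss of nuclei count meaning fewer cells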)
Conditions: not given
Summary of the method: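 MCF-7 cells were exposed for 6 h to an eight-point dilution series; Hoechst-labeled nuclei were counted by high content imaging. Curves were fitted bidirectionally against DMSO as negative control and baseline, with signal loss indicating reduced cell count.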

SMILES | outcome
O=C1C(Cl)=C(Cl)C(=O)C(Cl)=C1Cl | inactive
N#CCCCCC#N | inactive
[N-]=[N+]=CC(=O)OC[C@H](N)C(=O)O | inactive
C=COCCCl | inactive
O=CNC(N1CCN(C(NC=O)C(Cl)(Cl)Cl)CC1)C(Cl)(Cl)Cl (stereo unspecified) | inactive
CCC[N+](=O)[O-] | inactive
CC(C)(O)C#N | inactive
Cc1ccc(OP(=O)(Oc2ccc(C)cc2)Oc2ccc(C)cc2)cc1 (tested in a mixture with another compound) | inactive
O=S(=O)(c1ccccc1)c1ccccc1 | inactive
CCOC(=O)COc1ccc(Cl)cc1Cl | inactive
O=C1Nc2ccc(Cl)cc2C(c2ccccc2)=NC1O (stereo unspecified) | inactive

System: not listed separately
Test: CCTE_Deisenroth_AIME_384WELL_CTox_Inactive: Cytotoxicity Assessment (CTOX) in CCTE's 384-well Estrogen Receptor Transactivation Assay without AIME metabolic competence (metabolism negative), Deisenroth Lab (AID 2284039; active means hit-call score of the fitted dose curve at least 0.9, where 1 is the maximum;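 further: cell viability via live-cell protease substrate cleaved to fluorescent probe; cells exposed 24 h to medium preincubated 2 h with alginate-water beads without S9; loss of fluorescence signal means loss of viability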)
Conditions: not given
Summary of the method: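 VM7Luc4E2 human breast cells received conditioned medium from a 2 h incubation of chemical with alginate-water microspheres (no S9), then were exposed 24 h. Viability was read as protease-substrate cleavage to a fluorescent probe; loss of signal was fitted bidirectionally over 0.002–200 uM.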

SMILES | outcome | AC50
N#CCCCCC#N | inactive | –
CC(C)(c1cc(Cl)c(O)c(Cl)c1)c1cc(Cl)c(O)c(Cl)c1 | – | 153 µM (active)
C=CCN(CC=C)C(=O)C(Cl)Cl | inactive | –

Read-out: not listed separately
Test: BSK_BT_PBMCCytotoxicity: PBMC Cytotoxicity Assessment in the BioMAP Diversity Plus: BT Assay (AID 2284225);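 further: PBMC viability measured by Alamar Blue dye reduction fluorescence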
Conditions: primary human B cells with PBMC
Summary of the method: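 75,000 cells/well; cpd 1 h → SEB + TSST-1 (20 ng/mL final each) → 90 h → Alamar Blue 6 h → fluor. 546/580 nm. DMSO = neg. control/baseline.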

SMILES | AC50 | outcome
O=C1C(Cl)=C(Cl)C(=O)C(Cl)=C1Cl | 26.4 µM (active) | –
CC(C)(c1cc(Cl)c(O)c(Cl)c1)c1cc(Cl)c(O)c(Cl)c1 | – | inactive
COCC(=O)N(c1c(C)cccc1C)N1CCOC1=O | – | inactive
CC(C)CCCCCCCOP(=O)(Oc1ccccc1)Oc1ccccc1 | 35.8 µM (active) | –
C=CCN(CC=C)C(=O)C(Cl)Cl | – | inactive
c1ccc(Nc2ccc3ccccc3c2)cc1 | – | inactive
Cc1ccc(OP(=O)(Oc2ccc(C)cc2)Oc2ccc(C)cc2)cc1 (tested in a mixture with another compound) | 5.41 µM (active) | –
O=S(=O)(c1ccccc1)c1ccccc1 | – | inactive
CC(=O)/C=C/c1ccccc1 | 17.4 µM (active) | –

Read-out: Secreted IgG (sIgG), gene 3500
Test: BSK_BT_sIgG: BioMAP Diversity Plus: BT Assay for Secreted IgG (sIgG) Biomarker Activity (AID 2284226)
Conditions: primary human B cells with PBMC
Summary of the method: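 B cells co-cultured with PBMC were dosed with chemical and secreted IgG quantified by ELISA at 24 h. Activity was fitted in the positive direction relative to DMSO as negative control and baseline.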

SMILES | AC50 | outcome
O=C1C(Cl)=C(Cl)C(=O)C(Cl)=C1Cl | 32.6 µM (active) | –
CC(C)(c1cc(Cl)c(O)c(Cl)c1)c1cc(Cl)c(O)c(Cl)c1 | – | inactive
COCC(=O)N(c1c(C)cccc1C)N1CCOC1=O | – | inactive
CC(C)CCCCCCCOP(=O)(Oc1ccccc1)Oc1ccccc1 | 18.9 µM (active) | –
C=CCN(CC=C)C(=O)C(Cl)Cl | – | inactive
c1ccc(Nc2ccc3ccccc3c2)cc1 | 31.5 µM (active) | –
Cc1ccc(OP(=O)(Oc2ccc(C)cc2)Oc2ccc(C)cc2)cc1 (tested in a mixture with another compound) | 13.5 µM (active) | –
O=S(=O)(c1ccccc1)c1ccccc1 | – | inactive
CC(=O)/C=C/c1ccccc1 | 27.2 µM (active) | –

Read-out: not listed separately
Test: BSK_BT_Bcell_Proliferation: Viability Assessment in the BioMAP Diversity Plus: BT Assay for B cell Proliferation (AID 2284227)
Conditions: primary human B cells with PBMC
Summary of the method: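 Read-out is absorbance at 560 nm from sulforhodamine B staining of total protein, reflecting relative cell numbers in a human B cell and PBMC co-culture after 72 h of chemical exposure. Values were referenced to DMSO.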

SMILES | AC50 | outcome
O=C1C(Cl)=C(Cl)C(=O)C(Cl)=C1Cl | 26 µM (active) | –
CC(C)(c1cc(Cl)c(O)c(Cl)c1)c1cc(Cl)c(O)c(Cl)c1 | – | inactive
COCC(=O)N(c1c(C)cccc1C)N1CCOC1=O | – | inactive
CC(C)CCCCCCCOP(=O)(Oc1ccccc1)Oc1ccccc1 | 29.5 µM (active) | –
C=CCN(CC=C)C(=O)C(Cl)Cl | – | inactive
c1ccc(Nc2ccc3ccccc3c2)cc1 | 27.2 µM (active) | –
Cc1ccc(OP(=O)(Oc2ccc(C)cc2)Oc2ccc(C)cc2)cc1 (tested in a mixture with another compound) | – | inactive
O=S(=O)(c1ccccc1)c1ccccc1 | – | inactive
CC(=O)/C=C/c1ccccc1 | 26.1 µM (active) | –

Read-out: Interleukin 6 (IL6), IL6 (gene 3569)
Test: BSK_BT_xIL6: BioMAP Diversity Plus: BT Assay for Interleukin 6 (IL6) Biomarker Activity (AID 2284228)
Conditions: primary human B cells with PBMC
Summary of the method: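 Chemical added to human B cell/PBMC co-culture → 24 h → supernatant IL-6 by Luminex xMAP → fit vs DMSO baseline, upward direction.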

SMILES | AC50 | outcome
O=C1C(Cl)=C(Cl)C(=O)C(Cl)=C1Cl | 30.3 µM (active) | –
CC(C)(c1cc(Cl)c(O)c(Cl)c1)c1cc(Cl)c(O)c(Cl)c1 | – | inactive
COCC(=O)N(c1c(C)cccc1C)N1CCOC1=O | – | inactive
CC(C)CCCCCCCOP(=O)(Oc1ccccc1)Oc1ccccc1 | 26.1 µM (active) | –
C=CCN(CC=C)C(=O)C(Cl)Cl | – | inactive
c1ccc(Nc2ccc3ccccc3c2)cc1 | 29.9 µM (active) | –
Cc1ccc(OP(=O)(Oc2ccc(C)cc2)Oc2ccc(C)cc2)cc1 (tested in a mixture with another compound) | 13.2 µM (active) | –
O=S(=O)(c1ccccc1)c1ccccc1 | – | inactive
CC(=O)/C=C/c1ccccc1 | 20 µM (active) | –

Reference: PubChem BioAssay (EPA / NIEHS)
